CSC inhib = cancer stem cell inhibition; inhibition, % at 7.5 µM; 300,000 compounds, 1.1% hits; cancer stem cell-like cells viability, luminescence; in the data active = inhibition above about 75%; inconclusive = no clear call, values can overlap the other calls; tested in HMLE shEcad cells
aSyn 5UTR inh = 5' untranslated region of α-synuclein, MLPCN primary screen; inhibition, % (tested at 7.5 µM); 300,000 compounds, 0.82% hits; AID 1813; alpha-synuclein 5'UTR reporter, inhibitor activity; in the data active = inhibition above about 60%; inconclusive = no clear call, values can overlap the other calls;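 also: H4 neuroglioblastoma cells stably carrying SNCA 5'UTR luciferase fusion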
Beta cell apopt = beta cell apoptosis inhibition. INS-1E cytokine-induced death, ATP luminescence, 48 h; percent of positive-control rescue, neutral wells zero. protection from apoptosis, % (no concentration beside the values). 300,000 compounds, 0.8% hits. AID 435005;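 active = Every replicate reaches about 75%, or at least half do and their mean reaches it too, limit read from the data; inconclusive = At least half of replicates reach the limit but their mean does not; inactive = Under half of replicates reach the limit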;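 also: higher means more ATP so stronger rescue from cytokine killing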
Bfl-1 A1 inh = inhibitors of the anti-apoptotic protein A1, read as caspase activation | MEF A1-2A-BIM cells, Caspase-Glo 3/7 luminescence, 3 h; percent of clofoctol response, vehicle zero | 330,000 compounds, 0.066% hits | caspase activation, % (test concentration not listed);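 active = over half of replicate activation scores above 10%, or exactly half above 10 with the replicate mean above 10; inconclusive = replicate mean below 10 yet half the replicates above 10; inactive = over half of replicates below 10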
Mdm2-MdmX inh = inhibitors of human Mdm2/MdmX interaction; inhibition, % at 8 µM; AID 485346; O15151+Q00987; 330,000 compounds, 3% hits; SaOS-2 split-luciferase Mdm2/MdmX complementation, luminescence;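 active = inhibition of at least 50% at 8 µM in the primary screen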
Target sequence (O15151 whole entry, looked up): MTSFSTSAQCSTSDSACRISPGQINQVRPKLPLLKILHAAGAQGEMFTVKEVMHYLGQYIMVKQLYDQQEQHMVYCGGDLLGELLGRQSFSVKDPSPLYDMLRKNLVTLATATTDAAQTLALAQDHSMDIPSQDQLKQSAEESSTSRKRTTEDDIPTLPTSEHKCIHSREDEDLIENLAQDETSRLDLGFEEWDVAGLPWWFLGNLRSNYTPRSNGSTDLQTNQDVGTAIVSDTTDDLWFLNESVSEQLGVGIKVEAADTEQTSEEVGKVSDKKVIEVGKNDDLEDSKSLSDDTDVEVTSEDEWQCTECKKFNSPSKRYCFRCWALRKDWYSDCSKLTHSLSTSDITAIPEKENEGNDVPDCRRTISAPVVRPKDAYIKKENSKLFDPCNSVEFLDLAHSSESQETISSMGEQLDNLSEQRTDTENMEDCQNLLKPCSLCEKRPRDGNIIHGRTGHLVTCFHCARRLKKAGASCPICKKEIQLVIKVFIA
Target sequence (Q00987 whole entry, looked up): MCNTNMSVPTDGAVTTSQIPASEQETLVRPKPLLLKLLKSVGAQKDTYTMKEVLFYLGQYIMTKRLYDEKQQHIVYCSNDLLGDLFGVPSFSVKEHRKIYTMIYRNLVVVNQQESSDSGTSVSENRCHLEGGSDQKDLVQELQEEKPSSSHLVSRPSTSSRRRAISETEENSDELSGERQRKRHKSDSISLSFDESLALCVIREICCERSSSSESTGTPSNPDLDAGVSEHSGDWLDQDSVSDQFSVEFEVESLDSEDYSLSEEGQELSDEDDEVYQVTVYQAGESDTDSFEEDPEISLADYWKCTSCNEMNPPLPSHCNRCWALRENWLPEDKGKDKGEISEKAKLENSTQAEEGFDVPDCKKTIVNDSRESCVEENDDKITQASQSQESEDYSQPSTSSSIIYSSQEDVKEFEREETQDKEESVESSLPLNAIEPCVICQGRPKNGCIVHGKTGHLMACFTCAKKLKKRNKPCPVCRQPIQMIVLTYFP
Large screens that a line does not name were inactive. Hits are enriched below; roughly 4.1% of the tested compounds scored in any of these assays.

Cc1ccc(S(=O)(=O)NCCCNS(=O)(=O)c2ccccc2Br)cc1	none (no result: CSC inhib, aSyn 5UTR inh, Beta cell apopt, Bfl-1 A1 inh)
CC1(C)Cc2c(c(N3CCOCC3)nc3sc4c(=O)[nH]cnc4c23)CS1	none
CCC(=O)C1CCCN(C(=O)CCc2nnc(-c3ccc(C(C)=O)s3)o2)C1 (stereo not drawn)	none
NNc1nc(-c2ccccc2Cl)nc2sc3c(c12)CCCC3	CSC inhib 76
Cc1ccccc1C(=O)/C(C#N)=N/Nc1c(C)n(C)n(-c2ccccc2)c1=O	aSyn 5UTR inh 79 (no result: Mdm2-MdmX inh)
CCCCC[C@@H]1C=C(C(=O)O)[C@H](c2ccc(Cl)c(Cl)c2)N1S(=O)(=O)c1ccc(C)cc1	CSC inhib 98 (no result: aSyn 5UTR inh)
CCN(CC)S(=O)(=O)c1cc(NC(=O)CNc2cccc(S(=O)(=O)N3CCCC3)c2)ccc1C	Beta cell apopt 88.8
Cc1c(C(=O)N2CCc3ccccc3C2)oc2ccccc12	none
O=C(O)COc1ccc(-c2nccc(-c3ccccn3)n2)cc1	aSyn 5UTR inh 72.1
CCCOc1ccc(/C=N/Nc2ccccc2[N+](=O)[O-])c(O)c1	aSyn 5UTR inh 62 (no result: CSC inhib)
Cc1cccc(-c2nc(C#N)c(NC3CCCCC3)o2)c1	CSC inhib 99
COc1ccc(C(=O)NCCN2CCOCC2)cc1S(=O)(=O)Nc1ccc(C)cc1	none (no result: aSyn 5UTR inh)
CCOc1ccc(S(=O)(=O)N2CCN(C(=O)CN3C(=O)NC(C)(C)C3=O)CC2)cc1	none (no result: CSC inhib, aSyn 5UTR inh)
OC1CCN(c2cc(-c3ccccc3)nc3cc(-c4ccc(F)cc4)nn23)CC1	CSC inhib 88
COc1ccc(-c2cc3ccccc3s2)cc1[C@H]1[C@H]2C=CC[C@@H](C)[C@@H]2C(=O)N1Cc1ccccc1	none
O=C(Nc1ccccc1N1CCCCC1)c1ccc(Cl)c([N+](=O)[O-])c1	CSC inhib 79.8
Cc1ccc(-n2c(-c3ccc(Cl)cc3)c[n+]3c2CCC3)cc1	none
Cc1oc2ccc(O)c(CN(C)C)c2c1C(=O)c1ccccc1	none
S=C(Sc1ccc(Cl)cc1)Sc1ccc(Cl)cc1	CSC inhib 77
NC(=S)N=Nc1c(O)n(Cc2ccc(Br)cc2)c2ccccc12	aSyn 5UTR inh 64.4
CC(=O)N1c2ccc(S(=O)(=O)N3CCCCC3)cc2CC1C(=O)NCc1ccccc1C (stereo not drawn)	none (no result: Beta cell apopt)
O=C(O)c1cc2c(s1)-c1ccccc1CC2	none
CCc1ccc(NC(=O)[C@H](NC(=O)[C@@H]2Cc3ccccc3CN2)c2ccccc2)cc1	none
C(=N\N(Cc1ccccc1)c1ccccc1)/c1cccnc1	none
Cc1cc(C)c(S(=O)(=O)N2CCCC(C(=O)NC3CCCC3)C2)c(C)c1 (stereo not drawn)	none
COc1cccc(-c2sc3ccc(OC)cc3c2-c2ccc(O)cc2)c1	CSC inhib 129 (no result: aSyn 5UTR inh)
COc1cc(C(CCN2CCCC2)c2c(OC)cc(OC)c3ccc(=O)oc23)cc(OC)c1OC (stereo not drawn)	none
COc1ccc(-n2c(-c3ccc(Br)cc3)c[n+]3c2CCC3)cc1	Beta cell apopt 75.6
CC(NC(=O)Cn1ncc(Cl)c(Cl)c1=O)C12CC3CC(CC(C3)C1)C2 (stereo not drawn)	CSC inhib 116, aSyn 5UTR inh 88 (no result: Mdm2-MdmX inh)
O=C(Cn1ccc(NC(=O)OCc2ccccc2)nc1=O)NCc1nc2ccccc2[nH]1	none (no result: aSyn 5UTR inh)
CCCn1c(N2CCC(Cc3ccccc3)CC2)nc2c1c(=O)[nH]c(=O)n2C	none
Cc1ccc(-n2c(-c3ccccc3)c[n+]3c2CCC3)cc1	Beta cell apopt 108.9
O=S(=O)(N/N=C1/CC(c2ccccc2)Oc2ccccc21)c1ccc(Br)cc1 (stereo not drawn)	CSC inhib 89
CN(CC(=O)Nc1ccccc1C(F)(F)F)C(=O)CSc1nnc(-c2ccncc2)n1C	none (no result: aSyn 5UTR inh)
CN1CCN(Cc2nc3ccccc3c(=O)n2Cc2nc(-c3ccc4ccccc4c3)cs2)CC1	CSC inhib 99.3 (no result: Mdm2-MdmX inh)
Cc1ccc(COc2ccc(Br)cc2/C=N/O)cc1	CSC inhib 77.7
O=[N+]([O-])c1ccccc1/C=N/Nc1nccnc1Cl	none
C[C@H]1COC2=C1C(=O)C(=O)c1c2ccc2c1CCCC2(C)C	aSyn 5UTR inh 102 (no result: Mdm2-MdmX inh)
COc1ccc(-c2ccc([C@H]3[C@@H]4C=CCC[C@@]4(C)C(=O)N3Cc3ccccc3)c(F)c2)cc1	Beta cell apopt 85.0
C[C@@]12CCC=C[C@H]1[C@H](c1ccc3ccccc3c1)N(Cc1ccccc1)C2=O	CSC inhib 86.0
CC(C)N1C(=O)/C(=C\c2nc3ccccc3c(=O)n2-c2ccccc2)c2ccccc21	CSC inhib 75 (no result: Mdm2-MdmX inh)
COc1ccccc1-c1nnc2sc(-c3cc4ccccc4o3)nn12	aSyn 5UTR inh 76.3
C[C@@H]1CC=C[C@H]2[C@H]1C(=O)N(Cc1ccccc1)[C@H]2c1ccc2ccccc2c1	CSC inhib 86.5
CCOC(=O)c1ccc(NC(=O)c2nc(SC)ncc2Cl)cc1	none
C#CCN(Cc1ccccc1)S(=O)(=O)C=C	none (no result: aSyn 5UTR inh)
CCN(CC)c1ccc(C(=O)OCc2cc(=O)oc3cc(O)ccc23)cc1	CSC inhib 84, aSyn 5UTR inh 117
C[C@@H]1CC=C[C@H]2[C@H]1C(=O)N(Cc1ccccc1)[C@H]2c1ccc(F)c(Br)c1	none (no result: CSC inhib, Beta cell apopt, Bfl-1 A1 inh, Mdm2-MdmX inh)
C/C(=N\NC(=O)c1cc(-c2cccc([N+](=O)[O-])c2)n[nH]1)c1ccccc1O	CSC inhib 80 (no result: Beta cell apopt, Mdm2-MdmX inh)
Cn1c(O)c(/C=N/Nc2ccccc2)c(=O)n(C)c1=O	CSC inhib 89
CCN(C(=O)CO/N=C/c1ccc(OC)cc1OC)c1c(N)n(Cc2ccccc2)c(=O)[nH]c1=O	none (no result: aSyn 5UTR inh)
O=C(CN1C(=O)c2ccccc2C1=O)OCC(=O)c1ccccc1	none
COc1ccc(N(CC(=O)Nc2cc(Cl)ccc2OC)S(=O)(=O)c2c(C)noc2C)cc1	aSyn 5UTR inh 71
CN(C)c1ccc(/C=N/NC(=O)c2ccc3c(c2)OCO3)cc1	none
O=[N+]([O-])c1cncc([N+](=O)[O-])c1Nc1cccc(O)c1	none
O=C(CCn1ccnc1)Nc1cc(Cl)ccc1O	none
COc1ccccc1N1CCN(c2nc(C)nc3c2oc2ccccc23)CC1	aSyn 5UTR inh 90 (no result: CSC inhib, Mdm2-MdmX inh)
C=CCOc1ccc(/C=C2\SC(N)=NC2=O)cc1OC	none (no result: Beta cell apopt)
O=c1c2ccccc2oc2cc(-c3ccc4[nH]ccc4c3)ccc12	CSC inhib 83
O=C(Nc1ccccc1N1CCCCC1)c1ccc(Cl)cc1	Bfl-1 A1 inh 7.3
CC(C)COC(=O)/C(C#N)=C/c1cn(Cc2ccccc2)c2ccccc12	aSyn 5UTR inh 80 (no result: Mdm2-MdmX inh)
COc1ccccc1N1C(=O)c2cccc3c(Cl)ccc(c23)C1=O	Bfl-1 A1 inh 7.8
Fc1cccc(Cl)c1-c1nnc2ccc3ccccc3n12	Beta cell apopt 100.6

High-throughput results from PubChem.
